Screens from PubChem BioAssay.
Rows were chosen to be rich in hits. Some 12% of all compounds tested hit in one or more screens of this group.
NS1 inh: inhibitors of influenza NS1 protein function | Potency, µM (top dose mostly 46.1 µM), inactives show top-dose activity, positive = more growth | actives 0.4% (n = 270,000) | AID 2326; note: potency is the fitted concentration of half-maximal effect; actives are rising curves; nearly all actives have a fitted effect of over 50% in size
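Read-out: OD600 growth recovery of NS1-expressing budding yeast. Cells grown overnight at 30C in -URA glucose medium, washed, resuspended and diluted 1:100 in 2% galactose assay medium, pH 6.0. Same strain lacking NS1 served as positive control.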
Shiga inhibitor: inhibitors of Shiga toxin in Vero cells; Vero cells, Shiga toxin protein synthesis inhibition reporter; inhibition, % at 38.7 µM; actives 9.2% (n = 290,000); AID 2315; in the data active = inhibition mostly above about 28%, no sharp cut-off; inactive = mostly below about 43%; note: 0% is about no effect
SARS PLpro yeast: blocks SARS-CoV papain-like protease in a yeast assay | S. cerevisiae expressing SARS-CoV PLpro, growth rescue | Potency, µM (series often up to 32.9 µM), for inactives: at the top dose activity, positive = growth rescue, hits mostly activators | actives 0.19% (n = 330,000) | AID 485353; note: potency is the fitted concentration of half-maximal effect; 0% is about no effect; nearly all actives have a fitted effect of over 55% in size
CHX counter: affects cycloheximide protein synthesis inhibition readout, counter-screen. cell reporter, cycloheximide protein synthesis inhibition counterscreen. max response, %. actives 12% (n = 300,000); in the data active = max response mostly above about 13%, no sharp cut-off; inactive = mostly below about 14%; note: read at 38.3 µM for the half of the compounds with a filed dose; 0% is about no effect
Active calls of the source: *; ? = inconclusive; nt = no result shown; ! = repeats disagree; [ ] = dose if it differs, or a comment. Unless noted, calls come from the whole dose curve.

SMILES | NS1 inh | Shiga inhibitor | SARS PLpro yeast | CHX counter
O=C(Nc1oc2ccccc2c(=O)c1-c1ccc(Cl)cc1)c1ccco1 | -63% | 13 | nt | 22*
COc1ccc(CCN(C)Cc2ccc(C(=O)Nc3ccccc3)cc2)cc1OC | 6% | -24 | 0% | 16
O=C(Cc1ccc(Cl)cc1)N1CCN(c2ccccc2)CC1 | -35% | 63 | -1% | 31*
O=C(Cn1c(=O)oc2ccccc21)N1CCOCC1 | -4% | 10 | -1% | -5
COc1cccc(C(=O)COc2ccc3c(C)cc(=O)oc3c2)c1 | -5% | -6 | 0% | -2
Cc1ccc(-c2cc(C(=O)O)c3cc(Br)ccc3n2)o1 | 17% | 13 | 6% | 7
COc1ccc(N=Cc2sc3ccccc3c2Cl)cc1 | -3% | 13 | 3% | 25*
CCCOc1ccc(NC2=CC(=O)CC(C)(C)C2)cc1 | -8% | 48 | -5% | 17*
COc1ccc(NC(C)=O)cc1S(=O)(=O)Nc1ccc(OCc2ccccc2)cc1 | 0% | 5 | 0% | 15
O=C(Nc1ccccc1O)c1cc2cc(Br)ccc2oc1=O | -1% | 114* | -1% | 28*
N#Cc1nc(-c2ccc(F)cc2)oc1N1CCCCC1 | -2% | 45 | -4% | 8
C/C=C/c1ccc(OCCCCN2C(=O)NC(C)(C)C2=O)c(OC)c1 | -29% | 25 | 18% | 14*
Cc1ccc2c(c1)/C(=N/OC(=O)c1ccc(F)cc1)CCS2 | 0% | 15 | -1% | -6
COc1ccc(OCC(=O)N2CCC3(CC2)CC(=O)c2ccccc2O3)cc1 | nt | nt | -2% | nt
Nc1ccc(Oc2ccc3c(c2)C(=O)NC3=O)cc1 | -2% | nt | 2% | 2
O=C(CSCc1ccc(Cl)cc1)Nc1ccc2c(c1)OCCO2 | -35% | 96* | -8% | 36
Cc1ccc2oc(/N=C(\N)NC(=O)C(C)(C)C)nc2c1 | -4% | 32 | 0% | 27*
O=S(=O)(c1cnccc1N1CCN(CCO)CC1)N1CCCCC1 | 3% | -7 | -3% | 0
O=C(Cc1ccccc1)Nc1sc2c(c1C(=O)Nc1ccc(Cl)cc1)CCOC2 | nt | 10 | nt | 3
O=C(Nc1nnc(-c2ccccc2)o1)Nc1ccccc1Cl | -34% | 17 | 2% | 15*
CN1N=C(C(C)(C)C)CSC1=Nc1ccc(F)cc1 | -4% | 36 | 0% | 19*
CC1CN(CC(=O)Nc2nc3ccccc3s2)CC(C)O1 (stereo unspecified) | 2% | 57 | -5% | 12*
Cc1n[nH]c(=O)n1-c1ccc(OCc2ccccc2)cc1 | 0% | 92* | -1% | 53*
O=C(Nc1ccccc1)c1cccn(Cc2ccccc2)c1=O | 0% | 98* | -9% | 34*
C[C@H](NC(=O)c1ccco1)C(=O)Nc1ccc(C#N)cc1 | 1% | -3 | -4% | -1
SMILES | NS1 inh | Shiga inhibitor | SARS PLpro yeast | CHX counter
CN(C)c1ccc(/C=C/C(=O)c2cccnc2)cc1 | -32% | 72* | 0% | 42*
Nc1ccccc1Nc1cc(-c2ccccc2)[nH]n1 | 17% | 55* | -10% | 29*
O=C(N/C(=C\c1cn(-c2ccccc2)nc1-c1ccccc1)C(=O)N1CCOCC1)c1ccccc1 | 8% | 4 | 10% | -2
O=C(Nc1ncc(Cc2cccc(C(F)(F)F)c2)s1)c1ccc(-c2cccc([N+](=O)[O-])c2)o1 | 13% | -20 | 14% | -1
O=C(N/N=C/c1ccc2c(c1)OCO2)C(=O)Nc1ccccc1 | 1% | 24 | 0% | 1
CCN(CC)c1ccc(NC(=O)c2cccc(C)c2OC)c(C)c1 | -9% | 87* | -5% | 65*
Cc1cc(C(=O)OCC(=O)NC2CCC(C)CC2)c(C)o1 (stereo unspecified) | nt | nt | -3% | nt
Cc1ccc(/C=C/C(=O)NCCCn2ccnc2)cc1 | -2% | -13 | -3% | -3
COC(=O)c1ccccc1CSc1nsc(C)c1C#N | -6% | 3 | -1% | -3
COc1cc(/C=C(/C#N)c2nc(-c3cc4ccccc4oc3=O)cs2)cc([N+](=O)[O-])c1O | 2% | -14 | 1% | 0
O=C(COC(=O)c1ccc(S(=O)(=O)N2CCCC2)cc1)Nc1ccccc1 | nt | nt | 2% | nt
CS(=O)(=O)c1cccc(C(=O)N(CCc2ccccc2)Cc2cccs2)c1 | -19% | -3 | -1% | 3
Cc1ccc(C(=O)NNC(=O)c2ccncc2)cc1[N+](=O)[O-] | nt | nt | 1% | nt
C/C(O)=C(/C#N)c1nc2ccccc2[nH]1 | -10% | -4 | 6% | -1
Cc1cc(C)c(S(=O)(=O)N2CCOC2CNC(=O)C(=O)NCCCN2CCOCC2)c(C)c1 (stereo unspecified) | -4% | 80* | -1% | 35*
O=C(CC(C(=O)O)c1cccc(Br)c1)c1ccc(Cl)cc1 (stereo unspecified) | -5% | 1 | 2% | -2
Cc1ccc(-c2nc(C#N)c(NCc3cccc4c3OCO4)o2)cc1 | -34% | 59* | -11% | 26*
COc1ccc(NS(=O)(=O)NC(=O)c2c[nH]c3ccccc23)cc1 | -4% | 3 | 1% | -1
CCN(C(=O)CSc1ncccc1C(=O)Oc1cccc([N+](=O)[O-])c1)c1cccc(C)c1 | 19% | -2 | 18% | -4
CCc1ccc(-c2nn(Cc3ccccc3)cc2C=O)cc1 | nt | 90* | 0% | 50*
CC1CC(C)CN(C(=O)Nc2ccccc2F)C1 (stereo unspecified) | 1% | 13 | -1% | 6
CN(C)CCCN(C(=O)C1COc2ccccc2O1)c1nc2cc3c(cc2s1)OCO3 (stereo unspecified) | 7% | 2 | 1% | -2
CCC(=O)Nc1ccc2c(c1)ncn2-c1ccc(C)cc1 | nt | 96* | 0% | 36*
Fc1ccc(-n2c(-c3ccco3)nc3nc4ccccc4nc32)cc1 | 7% | -11 | 5% | -5
O=C(Nc1nc2ccc(F)cc2s1)C1CCCO1 (stereo unspecified) | -25% | 94* | -1% | 26*
SMILES | NS1 inh | Shiga inhibitor | SARS PLpro yeast | CHX counter
CCCn1nnc(NC(=O)c2cc3ccccc3o2)n1 | 3% | 74* | -12% | 43*
CCn1nc(C)cc1C(=O)N1CCCC(C(=O)c2ccccc2SC)C1 (stereo unspecified) | -4% | -5 | -3% | 1
COc1ccc(-c2nc(CS(=O)(=O)CC(=O)Nc3ccc(Cl)cc3)c(C)o2)cc1 | -31% | 40* | -5% | 19*
O=C(Cc1n[nH]c(=O)[nH]c1=O)N/N=C/CCc1ccccc1 | 2% | 9 | 1% | -3
CC(C)c1ccc(CNCc2ccccc2)cc1 | -29% | 60* | -4% | 32*
CCOc1cccc(C(=O)NC2=NCCS2)c1 | -30% | 72* | -10% | 40*
COc1ccc(-c2noc(C3CCCN(C(=O)c4ccc(F)cc4)C3)n2)cc1 (stereo unspecified) | -23% | 71 | 0% | 26*
C=CCc1cccc2cc(C(=O)Nc3ccc(CC(=O)O)cc3)c(=O)oc12 | 16% | -2 | 1% | -1
CC(C)c1cc(=O)n2[nH]c(N)nc2n1 | nt | -1 | 0% | 11
